Data as given in PubChem BioAssay (NCI).
About 83,000 compounds went through this panel and 20% of them were active in at least one assay; those are over-represented in the sample as a whole.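 The endpoint reported here, percent growth, reads 100 for growth as untreated, 0 for no net growth and -100 for all cells dead.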 A number with no mark means an inactive call. Active and inactive are the calls of the source. Rule for the calls: active = growth percent below 10; inactive = the rest.

What follows are compounds tested on HL-60(TB) leukemia (assay: NCI-60 one-dose screen, 48 h (100 = growth as untreated, 0 = no growth, -100 = all killed)). Conditions: 10 µM unless noted.

Row | SMILES | growth
1 | CN(C)c1ccc(N)c2ccccc12 | 43.5%
2 | CC1=C2[C@@H](CC1)[C@]1(C)O[C@@](C(C)C)(C[C@H]1OC(=O)CO)[C@H]2OC(=O)CCCc1ccccc1 | 1.28% (active)
3 | CN1CCN(Cc2ccc(NC(=O)c3ccc(C(C)(C)C)c(C#Cc4cnc5cccnn45)c3)cc2C(F)(F)F)CC1 | -17.4% (active)
4 | Cc1ccc(C)n1/C=C/n1c(C)ccc1C | 128%
5 | CC(C)CCN(CCC(C)C)CC(O)c1cc2c(c3ccccc13)CCCC2 (stereo not given) | 78.6%
6 | FC(F)(F)Oc1ccc2nc3nc4ccc[nH]c4cc3c2c1 | 73.4%
7 | CN1CCN(c2nc(-c3cccnc3)nc3sc4c(c23)CCCCCC4)CC1 | 87.2%
8 | O=C(Nc1ccccc1Cl)c1ccc(NC2=C(Cl)C(=O)N(C3CCCCC3)C2=O)cc1 | -36.7% [30 µM] (active)
9 | COC(=O)c1c2c(c(C)[n+]([O-])c1C)C(=O)C=C(NCc1ccc(Cl)cc1)C2=O | -30.5% (active)
10 | C=CN(C(=O)N1CCN(c2cc3c(cc2F)c(=O)c(C(=O)O)cn3C2CC2)CC1)c1nc(-c2ccc(Cl)cc2)cs1 | 10.7%
11 | CCC(OC(=O)CC(C)C)c1ccccc1 (stereo not given) | 102%
12 | CN(C)CCCn1c2c(c3cc(-c4ccco4)ccc3c1=O)C(=O)c1ccccc1-2 | 93.1%
13 | Cc1nc(Nc2ccccn2)sc1C(=O)/C=C/c1ccc(Br)cc1 | 41.7%
14 | COc1cc([C@@H]2c3cc4c(cc3C(O[C@@H]3O[C@@H]5CO[C@@H](c6cccs6)OC5[C@H](O)[C@H]3O)C3COC(=O)[C@@H]32)OCO4)cc(OC)c1O (stereo not given in full) | -21.7% (active)
15 | C[C@]12CCc3c(ccc4cc(O)ccc34)[C@@H]1CC[C@H]2O | 86.7%
16 | CN1C(=O)[C@H]2c3c1cccc3[C@@]13NC(=O)O[C@H]1[C@H](CCC3(C)C)C2(C)C | 97.9%
17 | O=C(CCl)n1nnnc1Cc1ccccc1 | 83.5%
18 | NS(=O)(=O)Oc1ccc(-c2sc3cc(O)ccc3c2C(=O)c2ccc(OCCN3CCCCC3)cc2)cc1 | 47.7%
19 | COc1ccc(NNS(=O)(=O)O)cc1 | 103%
20 | COc1cc(NS(C)(=O)=O)ccc1Nc1c2ccc(Cl)cc2nc2c(OC)cccc12 | -30.1% (active)

Row | SMILES | growth
21 | Nc1nc(=O)n([C@H]2CC=C(CO)O2)cc1F | 88%
22 | Cc1nc2c3c(-c4ccccc4)c(-c4ccccc4)oc3ncn2n1 | 91.4%
23 | Cc1ccc(S(=O)(=O)N2CCC(C(=O)Nc3ccc(F)cc3F)CC2)cc1 | 88.2%
24 | O=C(/C=C/c1ccccc1)n1c(-c2ccc(Cl)cc2)nc2ccccc21 | -3.97% (active)
25 | CN(C)c1ccc(/C=C/c2sc3ccc4ccccc4c3[n+]2C)cc1 | -41.8% (active)
26 | OC1COC(OCc2ccccc2)C(O)C1O (stereo not given) | 101%
27 | Cc1cnc(C(=O)NNc2nc3sc4c(c3c(=O)[nH]2)C(C)CCC4)cn1 (stereo not given) | -30.7% (active)
28 | FC(F)(F)c1ccc(/C=N/Nc2nnc3n2N=C(c2ccc(Cl)cc2)CS3)cc1 | 93.3%
29 | Nc1nc(SN=Nc2ccc(S(N)(=O)=O)cc2)c2[nH]cnc2n1 | -16% (active)
30 | O=C(CI)OCC(COC(=O)CI)OC(=O)CI | 53.3%
31 | CC(=O)N1N=C(c2ccc(C)cc2)CC1c1ccc(Oc2ccc(Br)cc2)cc1 (stereo not given) | 94%
32 | COc1ccc(NC(=O)c2sc3nc4c(cc3c2N)C(O)CCC4)cc1 (stereo not given) | 93.2%
33 | O=C1C(Br)=CC2C1C1C3CCC3C2(Br)C12OCCO2 (stereo not given) | -6.23% (active)
34 | CCCCCCCCCCCCCCCCCC(=O)NCCNC(=O)CCCCCCCCCCCCCCCCC | 67.8%
35 | COc1ccc(C2CC(c3ccccc3)=NN2c2nc(C)c(C(C)=O)s2)cc1 (stereo not given) | 101%
36 | C=C1CC[C@@H]2[C@](C)(COC(C)=O)[C@H](OC(C)=O)CC[C@@]2(C)[C@@H]1CC(Nc1ccc(S(=O)(=O)Nc2ncccn2)cc1)C1=CCOC1=O (stereo not given in full) | -17.2% (active)
37 | CCC(C)(CC)c1ccc(O)c(C)c1 | 105%
38 | CCCCCC(=O)Oc1ccc(/C(=C(\C)c2ccccc2)c2ccc(OCCN3CCCCC3)cc2)cc1 | 70.2%
39 | COc1ccc(C(=O)C(C)C)c2ccccc12 | 78.9%
40 | CC(=O)O[C@H]1[C@H](CC#CC#CC[C@@H]2C[C@]3(C)[C@H]4CC=C5[C@H]6[C@@H](C)[C@H](C)CC[C@]6(C(=O)NCCN(CCN)CCN)CC[C@@]5(C)[C@]4(C)CC[C@H]3C(C)(C)[C@H]2OC(C)=O)C[C@]2(C)[C@H]3CC=C4[C@H]5[C@@H](C)[C@H](C)CC[C@]5(C(=O)NCCN(CCN)CCN)CC[C@@]4(C)[C@]3(C)CC[C@H]2C1(C)C | 34.2%
